“And” between values parts separate entries of the source, which are not always exact repeats. Identical values can stand only once. Records with an inconclusive call do not appear. The source made the active and inactive calls. Unless noted, the call rests on the fitted dose curve.
Columns and labels:
[1] = qHTS assay for small molecule agonists of retinoid X receptor alpha signaling (AID 588544); conditions: HEK293T RXRa-UAS-bla, beta-lactamase reporter, 18 h; 530 nm emission;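 on activation: 0% = DMSO basal wells and 100% = reference agonist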
[2] = molecular target: Retinoic acid receptor RXR-alpha (Homo sapiens) (UniProt P19793); experiment: as above; conditions: HEK293T RXRa-UAS-bla, beta-lactamase reporter, 18 h; series mostly up to 76.7 µM
Retinoic acid receptor RXR-alpha (Homo sapiens), sequence (P19793 whole entry, looked up): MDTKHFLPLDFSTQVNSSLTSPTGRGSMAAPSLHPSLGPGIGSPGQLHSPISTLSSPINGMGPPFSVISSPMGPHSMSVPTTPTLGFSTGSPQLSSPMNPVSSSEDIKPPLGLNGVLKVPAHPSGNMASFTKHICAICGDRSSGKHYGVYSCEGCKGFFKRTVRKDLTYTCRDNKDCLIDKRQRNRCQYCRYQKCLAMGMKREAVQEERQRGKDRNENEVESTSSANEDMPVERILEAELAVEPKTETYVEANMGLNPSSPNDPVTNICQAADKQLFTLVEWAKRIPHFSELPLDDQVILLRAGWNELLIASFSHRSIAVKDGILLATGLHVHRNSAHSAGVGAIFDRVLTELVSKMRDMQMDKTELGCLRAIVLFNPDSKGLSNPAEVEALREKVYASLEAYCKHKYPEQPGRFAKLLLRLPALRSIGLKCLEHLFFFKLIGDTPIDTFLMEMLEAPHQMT

[3] = qHTS assay for small molecule antagonists of retinoid X receptor alpha signaling (AID 588546; active means well fitted inhibition curve with a large enough effect in the signal ratio, with a control signal flat, not every such curve was filed as active; the % refers to the signal ratio;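 further: cells stimulated with 9-cis-retinoic acid as agonist; on the % scale 0 is the no-effect control and ±100 the full control effect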); conditions: HEK293T RXRa-UAS-bla, beta-lactamase ratio, antagonist mode; measured here: W530 green channel, cytotoxicity proxy
Procedure, shortened: (§1)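 Beta-lactamase reporter inhibition, read as CCF4 fluorescence ratio (ex 405, em 460/530 nm) after 2 h at RT. HEK293T UAS-bla cells, 2500/well, were stimulated with 9-cis-RA at 500 or 100 nM final alongside test compound for 18 h at 37 C.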

[4] = molecular target: Retinoic acid receptor RXR-alpha (Homo sapiens) (UniProt P19793); experiment: as above; conditions: HEK293T RXRa-UAS-bla, beta-lactamase ratio, antagonist mode
Procedure, shortened: as §1

[5] = molecular target: Voltage-gated inwardly rectifying potassium channel KCNH2 (Homo sapiens) (UniProt Q12809); experiment: qHTS Assay for Small Molecule Inhibitors of the Human hERG Channel Activity (AID 588834; active means well fitted inhibition curve with a large enough effect;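 further: U2OS cells transduced with hERG by BacMam; top concentration of the series differs between compounds; on the % scale 0 is the no-effect control and ±100 the full control effect; lower thallium flux fluorescence means stronger hERG block; nearly all actives have a fitted effect of over 50% in size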); conditions: U2OS BacMam hERG, FluxOR thallium flux fluorescence; series mostly up to 92.2 µM
Voltage-gated inwardly rectifying potassium channel KCNH2 (Homo sapiens), sequence (Q12809 whole entry, looked up): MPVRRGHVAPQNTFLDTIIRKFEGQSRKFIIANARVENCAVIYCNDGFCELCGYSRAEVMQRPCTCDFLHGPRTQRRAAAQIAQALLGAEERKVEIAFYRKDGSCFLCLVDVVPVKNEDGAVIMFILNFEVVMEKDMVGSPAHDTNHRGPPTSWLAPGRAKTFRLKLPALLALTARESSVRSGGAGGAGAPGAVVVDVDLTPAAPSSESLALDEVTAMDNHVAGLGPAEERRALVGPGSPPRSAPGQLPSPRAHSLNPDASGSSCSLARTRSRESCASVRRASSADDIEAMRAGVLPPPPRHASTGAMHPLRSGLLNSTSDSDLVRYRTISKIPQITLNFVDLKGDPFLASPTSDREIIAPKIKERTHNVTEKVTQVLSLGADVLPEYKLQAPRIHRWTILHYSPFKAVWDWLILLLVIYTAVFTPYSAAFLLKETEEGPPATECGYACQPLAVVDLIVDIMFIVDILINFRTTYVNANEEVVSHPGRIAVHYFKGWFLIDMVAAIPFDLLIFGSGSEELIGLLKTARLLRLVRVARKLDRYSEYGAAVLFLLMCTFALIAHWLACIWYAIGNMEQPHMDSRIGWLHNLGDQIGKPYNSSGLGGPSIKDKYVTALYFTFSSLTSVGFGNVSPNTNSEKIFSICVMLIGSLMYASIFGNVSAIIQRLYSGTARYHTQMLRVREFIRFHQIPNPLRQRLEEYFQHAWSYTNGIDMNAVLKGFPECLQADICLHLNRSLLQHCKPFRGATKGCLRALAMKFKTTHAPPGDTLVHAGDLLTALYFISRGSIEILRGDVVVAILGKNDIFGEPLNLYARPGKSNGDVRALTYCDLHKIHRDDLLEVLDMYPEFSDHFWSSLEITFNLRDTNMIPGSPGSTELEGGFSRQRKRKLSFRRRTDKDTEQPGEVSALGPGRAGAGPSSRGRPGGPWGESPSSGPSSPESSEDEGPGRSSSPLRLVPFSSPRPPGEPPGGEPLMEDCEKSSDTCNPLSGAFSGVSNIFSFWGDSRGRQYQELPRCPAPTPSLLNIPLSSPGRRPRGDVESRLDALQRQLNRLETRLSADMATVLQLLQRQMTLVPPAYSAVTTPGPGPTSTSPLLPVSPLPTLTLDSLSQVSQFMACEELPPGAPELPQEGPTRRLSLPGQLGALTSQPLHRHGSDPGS
Procedure, shortened: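 Cells were infected with hERG-BacMam virus for 4 hrs at room temperature, grown overnight, then seeded at 2000/well. After dye loading and roughly 10 min compound treatment, thallium influx was triggered and fluorescence recorded.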

[6] = qHTS assay for small molecule agonists of the antioxidant response element (ARE) signaling pathway (AID 651741; active means well fitted activation curve with a large enough effect in the signal ratio; the % refers to the signal ratio; further: potency means the concentration at half of the fitted maximal effect; on activation: % of control where 0% means no effect); conditions: HepG2 ARE-bla reporter, beta-lactamase FRET ratio, 16 h; series mostly up to 96 µM
Procedure, shortened: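 HepG2 ARE-bla reporter cells, 2,000/well; 5 h settle at 37 C/5% CO2; compound pin transfer (23 nL, DMSO); 16 h at 37 C; LiveBLAzer B/G FRET substrate, 2 h RT; fluorescence intensity read.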

[7] = qHTS assay for small molecule activators of the p53 signaling pathway (AID 651743; active means well fitted activation curve with a large enough effect in the signal ratio, not every such curve was filed as active; the % refers to the signal ratio; further: % of control where 0% means no effect); conditions: HCT-116 p53RE-bla, beta-lactamase FRET ratio, 16 h; stronger effect = higher value
Procedure, shortened: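 Reporter: beta-lactamase driven by p53 response elements, stably integrated in HCT-116 cells. Cells seeded at 4,000/well, 5 h preincubation, compound (DMSO) 16 h at 37 C; B/G FRET substrate 2 h RT; fluorescence intensity read.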

[8] = qHTS assay for small molecule activators of the nuclear factor-kappa B (NF-kB) signaling pathway (AID 651749; active means well fitted activation curve with a large enough effect in the signal ratio; the % refers to the signal ratio; further: % of control where 0% means no effect); conditions: NF-kB-bla ME-180 cells, beta-lactamase FRET ratio, 16 h; stronger effect = higher value
Procedure, shortened: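 NF-kB-bla ME-180 cells, 2,000/well; 23 nL compound or DMSO pinned; 16 hr, 37C/5% CO2; beta-lactamase FRET read-out.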

[9] = molecular target: Thyroid hormone receptor beta (Homo sapiens) (UniProt P10828); experiment: qHTS assay for small molecule agonists of thyroid hormone receptor beta signaling (AID 588545); conditions: TR-UAS-bla GripTite HEK 293, beta-lactamase ratio, agonist mode, 18 h, percent of T3 response, DMSO as zero; series mostly up to 76.7 µM
Thyroid hormone receptor beta (Homo sapiens), sequence (P10828 whole entry, looked up): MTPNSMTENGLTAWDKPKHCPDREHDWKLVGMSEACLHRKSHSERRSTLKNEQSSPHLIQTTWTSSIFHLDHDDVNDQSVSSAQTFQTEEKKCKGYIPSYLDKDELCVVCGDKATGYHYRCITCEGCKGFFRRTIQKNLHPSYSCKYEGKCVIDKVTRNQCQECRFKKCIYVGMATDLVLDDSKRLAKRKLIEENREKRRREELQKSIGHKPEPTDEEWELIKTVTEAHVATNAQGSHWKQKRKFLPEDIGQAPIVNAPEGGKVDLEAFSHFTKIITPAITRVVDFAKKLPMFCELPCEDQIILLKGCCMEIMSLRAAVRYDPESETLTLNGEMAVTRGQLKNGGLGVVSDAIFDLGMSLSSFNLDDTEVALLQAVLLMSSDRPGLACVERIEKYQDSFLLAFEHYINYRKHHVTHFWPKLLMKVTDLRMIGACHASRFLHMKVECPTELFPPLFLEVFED
Procedure, shortened: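 Agonist activity was read as beta-lactamase CCF4 fluorescence (405 ex, 460/530 em), scaled between DMSO (0%) and 10 nM T3 (100%), then Hill-fitted for EC50 and efficacy. HEK 293 TR-UAS-bla cells in 2% charcoal/dextran FBS medium were exposed 18 h at 37 C.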

[10] = molecular target: Thyroid hormone receptor beta (Homo sapiens) (UniProt P10828); experiment: qHTS assay for small molecule antagonists of thyroid hormone receptor beta signaling (AID 588547; active means well fitted inhibition curve with a large enough effect in the signal ratio, with a control signal flat, not every such curve was filed as active; the % refers to the signal ratio;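 further: cells stimulated with 0.4 nM T3 agonist during compound exposure; on the % scale 0 is the no-effect control and ±100 the full control effect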); conditions: TR-UAS-bla HEK293, beta-lactamase ratio, antagonist mode, 18 h
Procedure, shortened: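 TR-UAS-bla GripTite HEK293 cells in 2% charcoal/dextran FBS medium; compounds 0.59 nM to 92 uM with T3 at 0.4nM final, 18 h at 37 C. Beta-lactamase read by CCF4 fluorescence (460/530 nm); Hill fits gave IC50 and efficacy.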

Row | Compound | max response [1] | outcome [2] | max response [3] | max response [4] | Potency [5] | Potency [6] | activation [7] | activation [8] | outcome [9] | activity change % (negative = inhibition) [10]
1 | CNC(=O)c1ccccc1 | -5.28% | inactive | -1.2% | 15.4% (inactive) | inactive | inactive | 1.09% (inactive) | -1.22% (inactive) |  | 
2 | O=C(O)c1cccc(Cl)c1Cl | -8.8% | inactive | -3.86% | -4.53% (inactive) | inactive | inactive | -0.257% (inactive) | 0.0203% (inactive) |  | 
3 | COc1ccc(OC)cc1 | -11% | inactive | -6.6% | 0.277% (inactive) | inactive |  | 1.53% (inactive) | -2.07% (inactive) |  | 
4 | c1ccc(Nc2ccccc2)cc1 | -15.4% and 2.86% | inactive | 1.16% and -8.24% | -5.42% (inactive) and 3.85% (inactive) | inactive | inactive | 1.33% (inactive) and -1.7% (inactive) | 0.526% (inactive) and -2.1% (inactive) |  | 
5 | CN(C)CCCNCCCN | -7.09% | inactive | -5.37% | 0.789% (inactive) | inactive |  | -2.59% (inactive) |  |  | 
6 | CC1=C(/C=C/C(C)=C/C=C/C(C)=C\C=O)C(C)(C)CCC1 |  |  |  |  |  | 37.6 µM (active) | 8.65% (inactive) | -1.57% (inactive) | inactive | -14.6% (inactive)
7 | C1CCOC1 | -14.4% | inactive | -8.68% | 0.04% (inactive) | inactive | inactive | 1.06% (inactive) | 1.14% (inactive) |  | 
8 | Nc1nc2ccccc2[nH]1 |  |  | -22% | -2.52% (inactive) | inactive | inactive | 1.82% (inactive) |  | inactive | 16% (inactive)
9 | Cc1ccc(Cl)cc1 | 0.942% | inactive | -3.57% | 8.67% (inactive) | inactive | inactive | -2.72% (inactive) |  |  | 
10 | C[C@@H]1CC2(OC3C[C@@]4(C)C5=CC[C@H]6C(C)(C)C(O[C@@H]7OC[C@@H](O)[C@H](O)[C@H]7O)CC[C@@]67C[C@@]57CC[C@]4(C)C31)OC(O)C1(C)OC21 (some centres undefined) |  |  |  |  | inactive |  | -4.93% (inactive) | -1.92% (inactive) | inactive | 
11 | O=C(Cl)c1ccccc1[N+](=O)[O-] | -17.2% | inactive |  |  | inactive |  | 0.51% (inactive) | -0.445% (inactive) |  | -10.2% (inactive)
12 | Cc1ccc2nc(-c3ccc(N)cc3)sc2c1S(=O)(=O)O |  |  | -1.52% | 30.6% (inactive) | inactive | 42.2 µM (active) | 18.6% (inactive) |  |  | 
13 | O=C(O[C@@H](C(=O)O)[C@@H](OC(=O)c1ccccc1)C(=O)O)c1ccccc1 | -17.8% | inactive | 4.27% | -0.94% (inactive) | inactive |  | -2.28% (inactive) | 0.306% (inactive) |  | 
14 | CC(O)CC(C)O (centres undefined) | -6.63% | inactive | 14.5% | 3.51% (inactive) | inactive |  |  | -0.133% (inactive) |  | -2.07% (inactive)
15 | CSCCC=O | -12.2% | inactive | -2.47% | 16.4% (inactive) | inactive |  | -3.46% (inactive) | 0.77% (inactive) |  | 
16 | CC(C)(c1cc(Br)c(OCC(Br)CBr)c(Br)c1)c1cc(Br)c(OCC(Br)CBr)c(Br)c1 (centres undefined) |  |  | -15.9% | 2.49% (inactive) | inactive | inactive | 2.84% (inactive) |  |  | -9.17% (inactive)
17 | CC(=O)OCc1ccco1 | 9.34% | inactive | -0.347% | 29.2% (inactive) | inactive |  |  | 0.228% (inactive) |  | -12.4% (inactive)
18 | COc1ccccc1[N+](=O)[O-] |  |  | -6.53% and 1.73% | 20.4% (inactive) and 0.175% (inactive) | inactive | inactive | -2.31% (inactive) and 1.29% (inactive) |  | inactive | -3.34% (inactive) and -9.45% (inactive)
19 | Cc1ccc2ccccc2c1[N+](=O)[O-] | -7.86% | inactive | 0.642% | 2.75% (inactive) | inactive |  | 0.53% (inactive) | 0.793% (inactive) |  | -6.91% (inactive)
20 | [O-]/[N+](=N\O)c1ccccc1 |  |  |  |  | inactive |  | -2.28% (inactive) |  | inactive | 
21 | Cc1ccccc1Br | -14.2% | inactive | 1.58% | 1.27% (inactive) | inactive | inactive |  | -0.604% (inactive) |  | 
22 | CC(C)(C)OC=O | -9.54% | inactive | -10.7% | 2.16% (inactive) | inactive | inactive | -3.33% (inactive) |  |  | 
23 | CCc1ccccc1 | 10.6% | inactive | 3.87% | 1.68% (inactive) | inactive |  |  | -1.59% (inactive) |  | 
24 | O=Nc1ccc(NO)cc1 |  |  |  |  | inactive | 13.3 µM (active) | -5.55% (inactive) | -2.26% (inactive) | inactive | -12.9% (inactive)
25 | Clc1cc(Cl)cc(Cl)c1 | -9.27% | inactive | -4.96% | 2.45% (inactive) | inactive | inactive | -2.32% (inactive) |  |  | 

Source: PubChem BioAssay (NCATS)
